Source: PubChem BioAssay
Most compounds without a hit are left out; they make up all but 12% or so of the library.
JMJD2A Tudor: qHTS Assay for Inhibitors of JMJD2A-Tudor Domain; Potency, µM (titrated, usually from 114 µM), without a hit: at the top dose activity change, negative = inhibition, actives largely listed as inhibitors; AlphaScreen JMJD2A-Tudor / H3K4me3 peptide binding; 390,000 compounds, 4.4% hits; note: % is set by controls: 0 for no effect and ±100 for the full control effect; nearly all actives have a fitted effect of over 50% in size
BAZ2B inh: qHTS Assay for Inhibitors of BAZ2B; Bromodomain adjacent to zinc finger domain protein 2B (Homo sapiens), Q9UIF8; AlphaScreen BAZ2B-H3K14Ac peptide displacement; Potency, µM (doses to about 114 µM), for the others: at the highest dose activity change, negative = inhibition, most hits filed as inhibitors; 360,000 compounds, 4.4% hits; note: % is set by controls: 0 for no effect and ±100 for the full control effect; nearly all actives have a fitted effect of over 60% in size
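AlphaScreen displacement: compounds (up to 110uM) incubated 30 min at room temperature with a preformed 50 nM BAZ2B/50 nM biotinylated H3K14Ac peptide complex in PBS pH 7.4 with Tween-20. Donor and acceptor beads at 10 ug/mL final added, 20 min light-protected before reading.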
HP1b chromo inh: HTS for Inhibitors of HP1-beta Chromodomain Interactions with Methylated Histone Tails; Chromobox protein homolog 1 (Homo sapiens), P83916; AlphaScreen HP1-beta / biotin-H3K9me3 peptide binding; AID 540317, 2011; 390,000 compounds, 0.56% hits; Potency, µM (doses to about 114 µM), for inactives: at the highest dose activity change, negative = inhibition, usual class: inhibitors; note: nearly all actives have a fitted effect of over 70% in size
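HP1-beta protein (50 nM final) preincubated 30 min at room temperature with biotinylated H3(1-18)K9me3 peptide (50 nM) in PBS pH 7.4, 0.01% Tween-20, then compound added for 30 min. AlphaScreen streptavidin donor/nickel chelate acceptor beads (10 ug/mL final), 30 min dark, luminescence read.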
Sfp inh: qHTS Assay for Inhibitors of Bacillus subtilis Sfp phosphopantetheinyl transferase (PPTase) | 4'-phosphopantetheinyl transferase ffp (Bacillus subtilis), Q9F4F7 | Biochemical Sfp PPTase activity, qHTS | Potency, µM, for the others: largest response in the series, negative = inhibition, hits mostly inhibitors | 310,000 compounds, 3.5% hits;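 note: the enzyme is Sfp with the accession as filed and its product quenches rhodamine fluorescence; 0% = enzyme reaction without inhibitor and -100% = no enzyme wells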
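With Hepes-Na pH 7.6 buffer containing 10 mM MgCl2, Sfp (15 nM) modified BHQ-2-YbbR (12.5 uM) using rhodamine-CoA (5 uM). Two reads 30 minutes apart at 525/598 nm yielded each well's rate.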
G9a block: qHTS Assay for Inhibitors of Histone Lysine Methyltransferase G9a; Potency, µM (series often up to 102 µM), inactives show at the highest dose activity, negative = inhibition, hits mostly inhibitors; 350,000 compounds, 8.8% hits; G9a H3K9 monomethylation, AlphaScreen, 2 h; AID 504332, 2011; Histone-lysine N-methyltransferase EHMT2 (Homo sapiens), Q96KQ7; note: % is set by controls: 0 for no effect and ±100 for the full control effect; nearly all actives have a fitted effect of over 75% in size
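Compounds were preincubated with 20 nM G9a for 15 min, after which biotinylated H3K9 peptide (500 nM) and SAM (20 uM) started a 2 h room-temperature reaction. Monomethylated product was quantified by antibody-based AlphaScreen chemiluminescence.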
An asterisk follows results filed as active; ? = inconclusive; / = no result given; [ ] = remark or other dose. Calls come from the whole dose curve; as a rule, active = well fitted curve in the direction sought with a large enough effect; inconclusive = small, poorly fitted or top-dose-only effect, or another doubt; inactive = no such curve, though single readings can be large; an effect the other way counts as inactive or inconclusive. Potency is the fitted concentration of half-maximal effect.

SMILES	JMJD2A Tudor	BAZ2B inh	HP1b chromo inh	Sfp inh	G9a block
CN(C)CCCN1c2ccccc2Sc2ccc(C(F)(F)F)cc21	?	32µM*	-15%	-4%	-8%[59 µM]
Cc1ccccc1NC(=O)CSc1nnc(-c2ccco2)n1N	-19%	13%	?	/	7.9µM*
Cc1cccc(NC(=S)N(CCN2CCOCC2)Cc2cc3cc4c(cc3[nH]c2=O)OCCO4)c1	-35%	?	22%	2%	/
Cc1cccc(C(=O)NC2CCN(C(=O)Nc3ccccc3C)CC2)c1	1%	3%	11%	5%	-2%
Cc1cc(C)c2cc(C(=O)Nc3ccc(C)c(F)c3)[nH]c2c1	-17%	-8%	45%	-4%	45µM*
Cc1ccc(S(=O)(=O)N(CC(=O)Nc2ccc(F)cc2F)Cc2ccc(F)cc2)cc1	-1%	-19%	49%	/	-5%[59 µM]
CCOCCCNC(=O)N[C@@H](Cc1ccccc1)C(=O)OC	-3%	11%	16%	12%	29%
COc1ccccc1NC(=S)NCc1ccccn1	-13%	1%	15%	-18%	?
Cc1ccc(C)c(NC(=S)NC(NC(=O)N(C)C)C(Cl)(Cl)Cl)c1 (centres undefined)	-31%	10%	16%	10%	4.5µM*
S=C1NC2=C(CCC/C2=C\c2ccccc2)C(c2ccccc2)N1 (centres undefined)	?	?	1%	22µM*	8.9µM*
CCn1c(=S)[nH]c2cc(S(=O)(=O)N3CCCCC3)ccc21	79µM*	4%	-22%	-18%	?
Cc1nnc(NC(=O)c2ccc(S(=O)(=O)C(F)F)cc2)s1	-9%	0%	34%	23%	3%
COc1ccc(C(=O)/C=C/c2ccc(OCc3ccccc3)cc2)cc1CSCC(=O)O	56µM*	-6%	-17%	8%	56%
COc1ccccc1C(=O)COC(=O)Cn1c(C)csc1=O	-2%	-24%	13%	/	-25%
COc1ccc(/C=C2/SC(=O)NC2=O)cc1	-10%	-34%	35%	3%	79µM*
COc1ccc(C(=O)NCCS(=O)(=O)N2CCOCC2)cc1	-10%	10%	9%	/	-42%
CCOC(=O)/C(=N\Nc1ccc(Cl)cc1)Sc1nnc(-c2ccc(OC)cc2)n1C	-23%	?	35%	-25%	10µM*
COc1cc2nc(N(CCCN(C)C)C(=O)c3ccc(S(=O)(=O)N(C)C4CCCCC4)cc3)sc2cc1OC	-35%	-29%	-15%	/	45µM*
Cc1ccccc1N=Nc1c(O)n(C)c2ccccc12	-33%	-14%	26%	-26%	7.9µM*
CNC(=O)c1[nH]cnc1C(=O)N[C@@H](C)C(=O)OCc1ccccc1	-33%	50µM*	65%	-13%	-9%[12.7 µM]
Cc1cc(C)c(S(=O)(=O)ON2C(=O)c3ccccc3C2=O)cc1C	56µM*	?	?	20µM*	/
Cc1cccc(NC(=O)/C(C#N)=C\c2ccc(C(=O)O)cc2)c1	5%	-18%	33%	35µM*	-46%
CCN(C(=S)NC(=O)CCc1ccccc1)c1ccccc1	?	-5%	-3%	-25%	8.9µM*
Cc1cc(C)c(NC(=O)/C(C#N)=C/c2ccc(OCc3ccc(F)cc3)cc2)c(C)c1	5%	-5%	41%	-16%	-13%
O=c1cc2c(n[nH]1)-c1ccccc1CC2	6%	4%	23%	15%	1%
Cc1ccccc1OCC(=O)NCCCNC(=O)c1cccnc1	-7%	4%	24%	-16%	12%
CCNc1ccc(S(=O)(=O)N(C)C)cc1NCC(=O)Nc1ccccc1Br	-35%	?	-2%	-7%	-35%
CCN(CC(=O)NCc1ccc(Cl)cc1)C(=O)CSc1ccc(F)cc1	-10%	0%	36%	/	-20%[0.501 µM]
